Sampled rows, rich in hits. Any-hit rate of the full collection: about 12%.
AMA1-RON2 inh = disrupts binding of P. falciparum AMA1 to RON2 | AlphaScreen AMA1-biotinylated RON2 peptide binding | 360,000 compounds, 0.2% hits | Potency, µM (series often up to 58.2 µM), actives largely listed as inhibitors; further: nearly all actives have a fitted effect of over 45% in size
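AMA1 (3D7) with his tag at 25 nM final met compounds first, then biotinylated RON2 peptide at 25 nM; detection used donor plus acceptor beads, 10 µg/mL apiece, read by AlphaScreen after 30 min at room temperature.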
Pf growth 48h = inhibits P. falciparum growth in the first generation, 48 h; P. falciparum luciferase growth in erythrocytes, 48 h; Potency, µM (series often up to 28.7 µM), actives largely listed as inhibitors; 310,000 compounds, 5.9% hits
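Read-out is firefly luciferase luminescence from an integrated reporter in P. falciparum, so falling signal marks reduced parasite growth. Infected erythrocytes were at 2% hematocrit and 0.1% parasitemia (final) in Albumax-supplemented RPMI 1640.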
Pf growth 96h = P. falciparum growth inhibition at 96 hour, primary screen for plastid delayed-death inhibitors. P. falciparum luciferase reporter growth, 96 h. Potency, µM (highest dose often 28.7 µM), most hits filed as inhibitors. 320,000 compounds, 6.9% hits. AID 504834
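Two-generation exposure (96 h) targets delayed-death phenotype. Reporter parasites carrying integrated firefly luciferase, in red cells at 2% hematocrit and 0.05% parasitemia final, kept at 37 C, 5% CO2; luminescence loss indicates inhibition.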
HCV inhibitor = blocks hepatitis C virus; 340,000 compounds, 3.4% hits; Potency, µM (titrated, usually from 41.8 µM), actives largely listed as inhibitors; Huh7.5.1 HCVcc-Cre infection, luciferase reporter, 44 h
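After 44 h co-culture of compound, cells and HCVcc-Cre (~0.5 moi), substrate is added for 15 min at room temperature and luciferase measured over 15 sec. Cells were seeded at 1,000/well and pre-cultured 4 h.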
SARS PLP yeast = SARS-CoV PLP inhibition in yeast; S. cerevisiae expressing SARS-CoV PLpro, growth rescue; 330,000 compounds, 0.19% hits; Potency, µM (highest dose often 32.9 µM), actives largely listed as activators; calls by dose curve; further: nearly all actives have a fitted effect of over 55% in size
NS1 function inh = blocks influenza NS1 protein function. Potency, µM (doses to about 46.1 µM). 270,000 compounds, 0.4% hits. AID 2326; calls by dose curve; further: actives are rising curves; nearly all actives have a fitted effect of over 50% in size
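Growth recovery, yeast-based: influenza A NS1 expressed in S. cerevisiae causes slow growth, and suppressors are detected by OD600. The parent strain without NS1 is used as positive control.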
Of the large screens only hits and unclear results are named; the others gave an inactive call. Unless noted, the call rests on the fitted dose curve; in most records, active means well fitted curve in the direction sought with a large enough effect; inconclusive means small, poorly fitted or top-dose-only effect, or another doubt; inactive means no such curve, though single readings can be large; an effect the other way counts as inactive or inconclusive.

Cc1cccc(C(=O)Oc2ccc(/C=N/NC(=O)c3ccncc3)cc2)c1	Pf growth 48h 12µM, Pf growth 96h 12µM (no result: NS1 function inh)
COc1ccc(C2(CNC(=O)c3cccs3)CCOCC2)cc1	none
COCC(=O)N1CCC(n2nccc2NC(=O)CCOc2ccccc2)CC1	Pf growth 96h 11.7µM, HCV inhibitor inconclusive
O=[n+]1ccn([O-])c2ccccc21	none (no result: AMA1-RON2 inh, HCV inhibitor, SARS PLP yeast, NS1 function inh)
CCCc1cc(=O)[nH]c(Nc2ccc(N3CCCCC3)cc2)n1	none (no result: Pf growth 96h)
CCCC(C(=O)NC1CCCC1)N(C(=O)c1snc(C(N)=O)c1N)c1ccc(F)cc1 (configuration not stated)	Pf growth 48h inconclusive
O=C(Nc1ccc(Cl)cn1)c1ccccc1[N+](=O)[O-]	Pf growth 96h inconclusive (no result: NS1 function inh)
O=C(O)c1ccc(-n2cccn2)nc1	none
CCCOc1ccccc1NC(=O)CC1Nc2ccccc2NC1=O (configuration not stated)	Pf growth 48h 9.28µM
COc1ccc(CCNC(=O)COC(=O)c2ccc(C)s2)cc1OC	Pf growth 96h inconclusive (no result: NS1 function inh)
Cc1ccsc1C(=O)Nc1ccc(S(=O)(=O)N2CCOCC2)cc1	none (no result: NS1 function inh)
CSc1nc2ccc(S(=O)(=O)N(C)C)cc2s1	Pf growth 96h 11.7µM (no result: Pf growth 48h)
CCN(CC)c1ccc(C2C3CCCCC3(O)CCN2C(=O)c2cccs2)cc1 (configuration not stated)	Pf growth 48h inconclusive, Pf growth 96h 11.7µM
Cc1ccc(S(=O)(=O)NCCc2nnc(SCc3cccnc3)n2C)cc1	none
O=C(Cc1ccc(-n2cccc2)cc1)NC1CCCCCC1	Pf growth 96h 14.7µM
CC(C)c1ccc(S(=O)(=O)N2CCN(C(=O)C3=COCCO3)CC2)cc1	none (no result: Pf growth 48h, Pf growth 96h, NS1 function inh)
C/C(Nc1ccc(Cl)c(Cl)c1)=C1/CCOC1=O	none (no result: Pf growth 48h, Pf growth 96h, HCV inhibitor, SARS PLP yeast, NS1 function inh)
COc1ccc([C@@H]2[C@@H]3C(=O)N(C(C)(C)C)C(=O)[C@@H]3[C@]3(Cc4ccccc4)C(=O)N(c4cccc(Cl)c4)C(=O)N23)cc1	Pf growth 48h 6.57µM, Pf growth 96h 9.28µM (no result: NS1 function inh)
CCOc1ccc(/C=N/NC(=O)c2cc3c(OC)cccc3[nH]2)cc1	Pf growth 48h inconclusive, Pf growth 96h inconclusive
Cc1nc([N+](=O)[O-])c(C(=O)OCc2cccc(Br)c2)n1C	Pf growth 96h 7.38µM (no result: NS1 function inh)
Cc1cc(N(C)Cc2ccccc2)nc(-c2ccccc2)n1	HCV inhibitor 10µM
COc1ccc(C2=NN(C(=O)CN3CCCC3)C(c3ccc(OC)cc3)C2)cc1 (configuration not stated)	Pf growth 48h inconclusive, Pf growth 96h inconclusive
COc1ccc2nc(-c3ccccc3)nc(SC)c2c1	HCV inhibitor 11.2µM (no result: Pf growth 48h, Pf growth 96h, SARS PLP yeast, NS1 function inh)
O=C(O)/C=C/c1cn(-c2ccccc2)nc1-c1ccccc1	Pf growth 96h 5.9µM
CC(C)(C)NC(=O)c1nn2c(C(F)(F)F)cc(-c3ccccc3)nc2c1Br	none
NC(=O)C[C@H](NC(=O)c1ccc(Cl)cc1)C(=O)OCc1ccccc1	none (no result: Pf growth 48h, Pf growth 96h, NS1 function inh)
CCOCCOC(=O)c1[nH]c2c(c1C)C(=O)CC(c1ccc(OC)c(OC)c1)C2 (configuration not stated)	Pf growth 48h inconclusive, Pf growth 96h 1.5µM, HCV inhibitor inconclusive
NC(=O)[C@@H]1CCNc2c(I)cc([N+](=O)[O-])cc2C(=O)N[C@@H](CO)C(=O)N[C@@H](Cc2ccc(O)cc2)C(=O)N1	NS1 function inh 11.2µM (no result: AMA1-RON2 inh)
O=[N+]([O-])c1cccc(COc2ccccc2CN2CCCC2)c1	HCV inhibitor inconclusive (no result: Pf growth 48h, Pf growth 96h, SARS PLP yeast, NS1 function inh)
CCOC(=O)c1c(C)oc2c1c1c(c3ccccc32)OCN(CCCC(=O)O)C1	HCV inhibitor 10µM
COc1cccc(NC(=O)N2CCCC2C(=O)NCc2ccccc2F)c1 (configuration not stated)	Pf growth 96h 10.4µM
CCOC(=O)c1c(-c2ccccc2Cl)csc1NC(=O)CSc1nc(C)cc(=O)[nH]1	Pf growth 96h 11.7µM
Cc1ccc(-n2[nH]c(C)c(C=NCc3ccncc3)c2=O)cc1	none
Cc1ccccc1NC(=O)Cc1nc(-c2c[nH]c(C(=O)N3CCCC3)c2)cs1	Pf growth 48h 9.28µM, Pf growth 96h 10.4µM, HCV inhibitor inconclusive (no result: NS1 function inh)
COc1cc(C(=O)NNC(=O)c2cccn2C)cc(OC)c1OC	HCV inhibitor inconclusive (no result: NS1 function inh)
